ChEMBL document CHEMBL2218924, “A broad activity screen in support of a chemogenomic map for kinase signalling research and drug discovery” (Biochem J, 2013)

Assays:
[1] = biological target: T1, Dual specificity tyrosine-phosphorylation-regulated kinase 2 (Homo sapiens) (UniProt Q92630); settings: at 10 µM
T1 sequence (whole entry): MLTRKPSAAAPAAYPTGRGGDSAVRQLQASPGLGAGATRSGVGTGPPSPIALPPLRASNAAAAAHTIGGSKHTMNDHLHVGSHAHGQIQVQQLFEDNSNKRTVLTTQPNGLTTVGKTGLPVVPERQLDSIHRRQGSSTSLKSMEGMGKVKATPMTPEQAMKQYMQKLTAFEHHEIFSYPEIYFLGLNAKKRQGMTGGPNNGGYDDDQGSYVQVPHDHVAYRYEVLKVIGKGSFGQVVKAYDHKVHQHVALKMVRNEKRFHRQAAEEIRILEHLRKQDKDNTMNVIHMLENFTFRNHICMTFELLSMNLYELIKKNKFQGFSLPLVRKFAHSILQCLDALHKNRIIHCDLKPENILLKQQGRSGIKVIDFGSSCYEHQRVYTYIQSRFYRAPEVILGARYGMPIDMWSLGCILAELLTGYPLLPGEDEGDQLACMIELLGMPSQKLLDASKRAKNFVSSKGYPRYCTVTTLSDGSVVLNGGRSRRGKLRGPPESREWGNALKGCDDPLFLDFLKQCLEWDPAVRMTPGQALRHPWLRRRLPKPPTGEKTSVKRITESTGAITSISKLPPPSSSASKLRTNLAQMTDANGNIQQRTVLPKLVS

[2] = biological target: Ephrin type-A receptor 2 (Homo sapiens) (UniProt P29317); settings: at 1 µM
[3] = biological target: Ephrin type-A receptor 2 (Homo sapiens) (UniProt P29317); settings: at 10 µM
[4] = biological target: Ephrin type-A receptor 4 (Homo sapiens) (UniProt P54764); settings: at 1 µM
[5] = biological target: Ephrin type-A receptor 4 (Homo sapiens) (UniProt P54764); settings: at 10 µM
[6] = biological target: Ephrin type-A receptor 5 (Homo sapiens) (UniProt P54756); settings: at 1 µM
[7] = biological target: Ephrin type-A receptor 5 (Homo sapiens) (UniProt P54756); settings: at 10 µM
[8] = biological target: Ephrin type-A receptor 7 (Homo sapiens) (UniProt Q15375); settings: at 1 µM
[9] = biological target: Ephrin type-A receptor 7 (Homo sapiens) (UniProt Q15375); settings: at 10 µM
[10] = biological target: T2, Serine/threonine-protein kinase 17A (Homo sapiens) (UniProt Q9UEE5); settings: at 1 µM
T2 sequence (whole entry): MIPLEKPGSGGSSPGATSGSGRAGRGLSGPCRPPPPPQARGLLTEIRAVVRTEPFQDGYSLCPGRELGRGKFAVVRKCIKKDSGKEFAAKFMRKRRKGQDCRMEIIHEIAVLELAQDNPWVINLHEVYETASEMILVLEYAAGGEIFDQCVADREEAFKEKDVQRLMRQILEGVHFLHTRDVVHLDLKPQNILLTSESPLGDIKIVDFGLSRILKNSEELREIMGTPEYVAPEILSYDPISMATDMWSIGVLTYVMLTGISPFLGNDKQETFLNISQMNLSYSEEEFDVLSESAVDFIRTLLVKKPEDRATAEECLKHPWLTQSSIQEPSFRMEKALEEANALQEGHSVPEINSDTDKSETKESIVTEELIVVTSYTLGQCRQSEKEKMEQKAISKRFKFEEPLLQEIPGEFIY

[11] = biological target: T2, Serine/threonine-protein kinase 17A (Homo sapiens); settings: at 10 µM
[12] = biological target: T1, Dual specificity tyrosine-phosphorylation-regulated kinase 2 (Homo sapiens); settings: at 1 µM
[13] = biological target: T3, Ephrin type-A receptor 1 (Homo sapiens) (UniProt P21709); settings: at 1 µM
T3 sequence (whole entry): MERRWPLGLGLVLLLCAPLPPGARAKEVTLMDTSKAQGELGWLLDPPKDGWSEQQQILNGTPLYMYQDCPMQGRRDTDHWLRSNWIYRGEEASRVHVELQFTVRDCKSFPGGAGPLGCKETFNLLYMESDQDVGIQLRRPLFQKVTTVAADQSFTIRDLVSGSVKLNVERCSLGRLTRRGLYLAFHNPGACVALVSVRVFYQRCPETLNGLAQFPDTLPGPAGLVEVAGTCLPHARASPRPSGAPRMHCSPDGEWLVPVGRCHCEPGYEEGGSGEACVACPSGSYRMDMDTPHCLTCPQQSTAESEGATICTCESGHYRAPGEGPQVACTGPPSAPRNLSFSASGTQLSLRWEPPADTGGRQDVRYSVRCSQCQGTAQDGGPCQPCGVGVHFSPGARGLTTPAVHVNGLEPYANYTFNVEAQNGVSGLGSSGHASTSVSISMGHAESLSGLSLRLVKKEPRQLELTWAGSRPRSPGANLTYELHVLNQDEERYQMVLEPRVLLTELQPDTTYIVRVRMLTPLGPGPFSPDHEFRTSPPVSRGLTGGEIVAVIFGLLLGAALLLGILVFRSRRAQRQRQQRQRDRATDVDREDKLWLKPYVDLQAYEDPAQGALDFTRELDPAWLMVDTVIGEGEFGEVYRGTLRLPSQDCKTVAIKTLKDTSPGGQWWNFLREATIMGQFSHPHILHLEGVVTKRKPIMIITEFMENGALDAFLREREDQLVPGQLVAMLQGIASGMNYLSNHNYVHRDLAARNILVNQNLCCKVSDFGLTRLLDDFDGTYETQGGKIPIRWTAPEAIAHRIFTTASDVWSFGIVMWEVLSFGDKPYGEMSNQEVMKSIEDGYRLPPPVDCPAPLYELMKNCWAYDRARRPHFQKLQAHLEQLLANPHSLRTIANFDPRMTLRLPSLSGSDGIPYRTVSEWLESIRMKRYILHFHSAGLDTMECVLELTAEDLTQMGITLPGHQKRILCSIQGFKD

[14] = biological target: T3, Ephrin type-A receptor 1 (Homo sapiens); settings: at 10 µM
[15] = biological target: T4, Ephrin type-A receptor 3 (Homo sapiens) (UniProt P29320); settings: at 1 µM
T4 sequence (whole entry): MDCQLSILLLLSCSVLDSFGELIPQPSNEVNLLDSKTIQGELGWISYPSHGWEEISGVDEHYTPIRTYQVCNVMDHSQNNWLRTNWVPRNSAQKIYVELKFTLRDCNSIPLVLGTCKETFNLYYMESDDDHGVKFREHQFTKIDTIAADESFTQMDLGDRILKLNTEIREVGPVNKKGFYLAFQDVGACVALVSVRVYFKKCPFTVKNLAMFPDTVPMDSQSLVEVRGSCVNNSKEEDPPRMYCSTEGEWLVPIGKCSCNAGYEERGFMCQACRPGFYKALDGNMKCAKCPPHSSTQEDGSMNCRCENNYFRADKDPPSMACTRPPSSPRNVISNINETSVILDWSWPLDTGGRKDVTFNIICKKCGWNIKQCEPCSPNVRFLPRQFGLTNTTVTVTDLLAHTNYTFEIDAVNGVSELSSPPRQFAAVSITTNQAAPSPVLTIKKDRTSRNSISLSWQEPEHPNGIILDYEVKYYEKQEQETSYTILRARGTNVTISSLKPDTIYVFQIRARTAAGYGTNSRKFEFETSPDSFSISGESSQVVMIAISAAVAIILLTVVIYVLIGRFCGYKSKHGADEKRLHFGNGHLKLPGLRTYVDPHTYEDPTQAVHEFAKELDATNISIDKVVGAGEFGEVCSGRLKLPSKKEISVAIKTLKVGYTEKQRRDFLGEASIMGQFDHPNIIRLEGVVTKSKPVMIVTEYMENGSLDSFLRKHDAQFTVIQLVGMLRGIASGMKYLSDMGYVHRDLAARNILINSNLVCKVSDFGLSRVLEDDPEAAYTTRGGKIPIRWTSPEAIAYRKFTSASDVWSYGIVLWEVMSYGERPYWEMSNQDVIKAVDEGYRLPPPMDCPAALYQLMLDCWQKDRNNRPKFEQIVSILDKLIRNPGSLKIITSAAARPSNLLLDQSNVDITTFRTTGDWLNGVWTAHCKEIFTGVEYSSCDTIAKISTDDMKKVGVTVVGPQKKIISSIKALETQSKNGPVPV

[16] = biological target: T4, Ephrin type-A receptor 3 (Homo sapiens); settings: at 10 µM
[17] = biological target: T5, Ephrin type-A receptor 8 (Homo sapiens) (UniProt P29322); settings: at 1 µM
T5 sequence (whole entry): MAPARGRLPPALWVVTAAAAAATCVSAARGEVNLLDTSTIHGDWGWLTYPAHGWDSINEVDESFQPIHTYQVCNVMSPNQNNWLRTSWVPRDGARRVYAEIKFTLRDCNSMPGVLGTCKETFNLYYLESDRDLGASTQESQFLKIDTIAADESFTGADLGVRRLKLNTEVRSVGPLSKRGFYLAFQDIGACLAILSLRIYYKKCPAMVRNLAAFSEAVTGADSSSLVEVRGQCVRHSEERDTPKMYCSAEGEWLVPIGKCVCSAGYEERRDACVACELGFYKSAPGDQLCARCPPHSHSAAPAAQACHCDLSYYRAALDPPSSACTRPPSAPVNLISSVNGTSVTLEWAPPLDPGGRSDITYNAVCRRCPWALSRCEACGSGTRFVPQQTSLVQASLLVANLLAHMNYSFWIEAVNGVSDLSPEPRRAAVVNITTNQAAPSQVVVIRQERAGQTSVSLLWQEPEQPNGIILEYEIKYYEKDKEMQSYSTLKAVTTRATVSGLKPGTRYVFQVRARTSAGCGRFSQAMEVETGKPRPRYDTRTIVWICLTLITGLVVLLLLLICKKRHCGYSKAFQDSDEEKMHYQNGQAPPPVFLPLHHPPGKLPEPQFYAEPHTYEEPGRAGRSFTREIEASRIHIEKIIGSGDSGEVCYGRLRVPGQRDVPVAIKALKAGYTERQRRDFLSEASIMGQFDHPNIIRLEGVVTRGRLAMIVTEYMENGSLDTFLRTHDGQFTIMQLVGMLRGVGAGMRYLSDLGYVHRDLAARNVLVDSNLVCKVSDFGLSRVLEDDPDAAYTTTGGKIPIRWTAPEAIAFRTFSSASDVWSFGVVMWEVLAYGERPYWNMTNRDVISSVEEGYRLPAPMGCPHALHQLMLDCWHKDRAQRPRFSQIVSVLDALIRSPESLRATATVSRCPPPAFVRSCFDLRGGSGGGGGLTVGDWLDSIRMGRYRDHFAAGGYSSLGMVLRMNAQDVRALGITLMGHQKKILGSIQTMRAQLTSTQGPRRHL

[18] = biological target: T5, Ephrin type-A receptor 8 (Homo sapiens); settings: at 10 µM
[19] = biological target: T6, Ephrin type-B receptor 1 (Homo sapiens) (UniProt P54762); settings: at 1 µM
T6 sequence (whole entry): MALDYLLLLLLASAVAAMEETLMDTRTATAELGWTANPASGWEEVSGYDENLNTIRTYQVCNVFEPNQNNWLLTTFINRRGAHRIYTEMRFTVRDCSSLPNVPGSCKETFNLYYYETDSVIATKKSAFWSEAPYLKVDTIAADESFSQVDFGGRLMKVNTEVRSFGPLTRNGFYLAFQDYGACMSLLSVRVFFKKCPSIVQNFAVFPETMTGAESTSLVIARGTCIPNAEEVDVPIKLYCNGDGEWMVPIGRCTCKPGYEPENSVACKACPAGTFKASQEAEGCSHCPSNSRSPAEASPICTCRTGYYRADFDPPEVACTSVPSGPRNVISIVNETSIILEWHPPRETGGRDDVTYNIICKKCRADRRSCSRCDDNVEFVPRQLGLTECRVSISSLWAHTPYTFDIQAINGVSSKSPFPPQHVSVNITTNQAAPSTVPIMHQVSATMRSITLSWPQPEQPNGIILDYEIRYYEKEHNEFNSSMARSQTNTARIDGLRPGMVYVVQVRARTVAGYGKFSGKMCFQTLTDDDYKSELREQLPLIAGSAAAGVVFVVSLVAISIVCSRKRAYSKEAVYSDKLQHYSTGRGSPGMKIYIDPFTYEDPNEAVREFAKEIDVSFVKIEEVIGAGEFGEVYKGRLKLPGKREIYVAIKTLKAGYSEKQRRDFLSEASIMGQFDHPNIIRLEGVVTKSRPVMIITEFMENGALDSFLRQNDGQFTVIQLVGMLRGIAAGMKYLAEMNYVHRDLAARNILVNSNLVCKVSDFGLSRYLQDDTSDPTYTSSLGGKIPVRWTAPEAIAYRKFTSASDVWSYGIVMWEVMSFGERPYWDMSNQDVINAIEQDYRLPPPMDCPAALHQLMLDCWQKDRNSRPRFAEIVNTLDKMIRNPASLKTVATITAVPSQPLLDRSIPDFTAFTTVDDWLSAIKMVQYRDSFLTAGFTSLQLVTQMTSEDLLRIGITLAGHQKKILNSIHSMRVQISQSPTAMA

Chain of Ephrin type-A receptor 2 (Homo sapiens) (P29317 whole entry): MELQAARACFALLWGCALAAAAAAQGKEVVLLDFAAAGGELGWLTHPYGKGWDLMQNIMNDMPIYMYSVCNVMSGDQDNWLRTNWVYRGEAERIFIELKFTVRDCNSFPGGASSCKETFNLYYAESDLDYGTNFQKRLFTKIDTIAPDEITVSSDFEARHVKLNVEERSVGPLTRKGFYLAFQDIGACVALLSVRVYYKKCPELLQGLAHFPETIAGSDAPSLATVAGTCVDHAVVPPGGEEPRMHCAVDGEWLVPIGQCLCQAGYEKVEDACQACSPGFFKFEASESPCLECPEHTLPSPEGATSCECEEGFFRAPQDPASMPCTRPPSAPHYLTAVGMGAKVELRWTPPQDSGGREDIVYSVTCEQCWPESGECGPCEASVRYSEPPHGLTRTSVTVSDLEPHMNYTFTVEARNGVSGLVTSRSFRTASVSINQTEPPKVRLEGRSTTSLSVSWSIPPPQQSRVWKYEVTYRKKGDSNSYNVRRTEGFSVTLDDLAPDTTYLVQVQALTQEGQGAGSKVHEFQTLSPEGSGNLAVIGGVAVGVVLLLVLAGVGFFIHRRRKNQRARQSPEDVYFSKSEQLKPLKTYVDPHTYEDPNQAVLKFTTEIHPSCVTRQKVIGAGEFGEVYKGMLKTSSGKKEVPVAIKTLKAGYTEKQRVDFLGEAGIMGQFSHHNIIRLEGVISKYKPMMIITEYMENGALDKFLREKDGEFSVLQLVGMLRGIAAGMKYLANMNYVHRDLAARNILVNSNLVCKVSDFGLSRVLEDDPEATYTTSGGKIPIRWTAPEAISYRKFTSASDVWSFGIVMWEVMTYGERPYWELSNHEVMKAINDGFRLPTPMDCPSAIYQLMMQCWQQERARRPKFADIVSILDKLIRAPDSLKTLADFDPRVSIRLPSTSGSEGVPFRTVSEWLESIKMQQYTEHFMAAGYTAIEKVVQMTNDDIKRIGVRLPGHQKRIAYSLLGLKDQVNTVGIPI
Chain of Ephrin type-A receptor 5 (Homo sapiens) (P54756 whole entry): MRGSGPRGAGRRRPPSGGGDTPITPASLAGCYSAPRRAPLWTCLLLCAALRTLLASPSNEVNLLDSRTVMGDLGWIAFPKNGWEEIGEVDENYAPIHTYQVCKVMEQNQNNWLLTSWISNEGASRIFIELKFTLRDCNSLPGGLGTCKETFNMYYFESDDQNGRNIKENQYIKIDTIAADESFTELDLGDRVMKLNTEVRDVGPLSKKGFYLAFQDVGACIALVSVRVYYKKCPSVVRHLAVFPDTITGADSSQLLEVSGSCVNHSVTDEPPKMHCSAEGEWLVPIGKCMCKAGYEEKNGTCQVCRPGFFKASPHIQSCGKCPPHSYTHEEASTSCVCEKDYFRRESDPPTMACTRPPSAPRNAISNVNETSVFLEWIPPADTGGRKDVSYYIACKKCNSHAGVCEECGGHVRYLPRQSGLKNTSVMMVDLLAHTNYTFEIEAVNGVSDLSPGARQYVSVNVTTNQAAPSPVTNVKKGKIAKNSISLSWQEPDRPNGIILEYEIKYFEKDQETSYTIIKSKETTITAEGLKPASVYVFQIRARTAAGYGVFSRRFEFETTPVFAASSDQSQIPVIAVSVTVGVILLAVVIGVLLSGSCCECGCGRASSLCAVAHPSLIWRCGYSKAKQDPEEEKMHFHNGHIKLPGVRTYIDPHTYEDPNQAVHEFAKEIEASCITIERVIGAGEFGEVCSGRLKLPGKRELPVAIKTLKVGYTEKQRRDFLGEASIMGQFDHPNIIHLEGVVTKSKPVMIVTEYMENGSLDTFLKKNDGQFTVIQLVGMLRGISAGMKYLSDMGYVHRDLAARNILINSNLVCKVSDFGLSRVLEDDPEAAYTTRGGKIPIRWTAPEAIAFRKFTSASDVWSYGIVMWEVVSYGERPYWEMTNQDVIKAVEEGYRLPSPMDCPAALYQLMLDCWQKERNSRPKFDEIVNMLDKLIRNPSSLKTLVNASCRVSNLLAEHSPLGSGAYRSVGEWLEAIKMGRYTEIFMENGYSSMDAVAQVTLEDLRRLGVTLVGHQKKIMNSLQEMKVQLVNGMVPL
Chain of Ephrin type-A receptor 4 (Homo sapiens) (P54764 whole entry): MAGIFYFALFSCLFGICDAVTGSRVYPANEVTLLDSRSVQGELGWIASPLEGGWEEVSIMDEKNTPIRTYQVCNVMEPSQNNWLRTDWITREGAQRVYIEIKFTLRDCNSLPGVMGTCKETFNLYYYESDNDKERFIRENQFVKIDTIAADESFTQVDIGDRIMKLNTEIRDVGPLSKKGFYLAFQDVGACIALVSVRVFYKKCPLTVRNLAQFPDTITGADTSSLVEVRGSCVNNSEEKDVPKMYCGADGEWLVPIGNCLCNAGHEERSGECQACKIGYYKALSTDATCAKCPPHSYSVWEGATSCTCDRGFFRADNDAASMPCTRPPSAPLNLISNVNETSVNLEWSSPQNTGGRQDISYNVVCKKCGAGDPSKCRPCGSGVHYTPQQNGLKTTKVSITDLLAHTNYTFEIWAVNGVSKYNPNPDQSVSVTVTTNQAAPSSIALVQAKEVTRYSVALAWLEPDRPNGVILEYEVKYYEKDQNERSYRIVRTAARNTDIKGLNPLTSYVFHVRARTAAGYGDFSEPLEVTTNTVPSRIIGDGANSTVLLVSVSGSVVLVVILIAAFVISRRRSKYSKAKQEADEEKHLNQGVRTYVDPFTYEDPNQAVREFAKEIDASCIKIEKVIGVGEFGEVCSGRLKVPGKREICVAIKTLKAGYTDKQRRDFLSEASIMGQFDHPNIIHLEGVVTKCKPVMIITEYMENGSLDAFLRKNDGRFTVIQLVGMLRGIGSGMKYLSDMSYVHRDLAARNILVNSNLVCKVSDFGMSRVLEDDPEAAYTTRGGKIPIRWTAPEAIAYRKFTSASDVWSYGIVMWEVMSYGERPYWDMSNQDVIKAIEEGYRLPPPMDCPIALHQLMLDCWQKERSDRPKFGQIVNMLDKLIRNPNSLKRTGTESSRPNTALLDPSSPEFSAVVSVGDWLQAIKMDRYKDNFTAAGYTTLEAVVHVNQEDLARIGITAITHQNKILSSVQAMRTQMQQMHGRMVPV
Chain of Ephrin type-A receptor 7 (Homo sapiens) (Q15375 28-998 limits assumed): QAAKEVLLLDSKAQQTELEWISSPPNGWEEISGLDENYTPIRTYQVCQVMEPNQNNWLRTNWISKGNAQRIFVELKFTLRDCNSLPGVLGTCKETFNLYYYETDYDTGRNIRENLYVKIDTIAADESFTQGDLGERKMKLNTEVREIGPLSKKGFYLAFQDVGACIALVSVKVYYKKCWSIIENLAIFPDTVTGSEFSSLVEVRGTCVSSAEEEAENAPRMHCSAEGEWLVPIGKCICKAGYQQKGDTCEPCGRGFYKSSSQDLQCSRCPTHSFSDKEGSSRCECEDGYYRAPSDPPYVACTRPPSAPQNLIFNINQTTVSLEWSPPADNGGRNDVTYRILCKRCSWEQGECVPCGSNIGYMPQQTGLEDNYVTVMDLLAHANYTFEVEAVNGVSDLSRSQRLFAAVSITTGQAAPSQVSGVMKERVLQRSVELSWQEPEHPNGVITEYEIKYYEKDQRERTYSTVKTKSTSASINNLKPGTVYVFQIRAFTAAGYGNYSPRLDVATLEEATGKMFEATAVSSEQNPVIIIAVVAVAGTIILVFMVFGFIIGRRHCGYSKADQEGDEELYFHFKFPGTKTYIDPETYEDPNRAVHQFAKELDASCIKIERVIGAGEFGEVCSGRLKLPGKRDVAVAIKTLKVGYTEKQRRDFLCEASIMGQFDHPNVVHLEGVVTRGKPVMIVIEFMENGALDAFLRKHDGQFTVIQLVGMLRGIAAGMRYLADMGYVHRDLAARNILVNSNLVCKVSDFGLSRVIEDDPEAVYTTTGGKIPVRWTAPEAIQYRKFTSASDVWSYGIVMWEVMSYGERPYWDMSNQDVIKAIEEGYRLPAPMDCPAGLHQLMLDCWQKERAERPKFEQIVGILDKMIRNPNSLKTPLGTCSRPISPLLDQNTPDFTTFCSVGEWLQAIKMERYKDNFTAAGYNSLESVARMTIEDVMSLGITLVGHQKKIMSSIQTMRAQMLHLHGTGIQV

SMILES | residual activity [1] | residual activity [2] | residual activity [3] | residual activity [4] | residual activity [5] | residual activity [6] | residual activity [7] | residual activity [8] | residual activity [9] | residual activity [10] | residual activity [11] | residual activity [12] | residual activity [13] | residual activity [14] | residual activity [15] | residual activity [16] | residual activity [17] | residual activity [18] | residual activity [19]
CCc1nc(-c2ccc(OC)cc2)[nH]c1-c1ccncc1 | 34% | 105% | 105% | 114% | 109% | 116% | 104% | 114% | 100% |  |  |  |  |  |  |  |  |  | 
O=C1Nc2ccc3ncsc3c2/C1=C/c1c[nH]cn1 | -5% | 77% | 31% | 102% | 68% | 89% | 42% | 77% | 17% | 1% | 1% | 1% | 58% | 24% | 82% | 28% | 95% | 72% | 60%
